Assay results: PubChem BioAssay AID1159580 (chemical genetic matrix, 2015)
Hit rate of the full screen: of about 5,500 compounds, about 2,000 (36%) were called active. Not shown: some 18% with an inconclusive outcome. No stated cut-off is given here; in the data, active means normalized growth mostly below about 0.91 (no sharp cut-off); inconclusive means no clear call, values can overlap the other calls; inactive means mostly above about 0.92. The list shows a part of the results.

Experiment: chemical genetic growth profiling, strain panel (AID 1159580);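 further: tested at 20 µM; growth read once vehicle control cultures reached saturation at 30 °C; 1 = growth at the plate median or of vehicle wells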
Conditions: growth OD

Measured: normalized growth

COc1cc([C@@H]2c3cc4c(cc3C(O[C@@H]3O[C@@H]5CO[C@@H](c6cccs6)OC5[C@H](O)[C@H]3O)C3COC(=O)[C@@H]32)OCO4)cc(OC)c1O (stereo not given in full)
inactive: S. cerevisiae deletion strains, locus YJR066W, strain TOR1, stronger effect = lower value 0.99 | S. cerevisiae deletion strains, locus YKL009W, strain mrt4, stronger effect = lower value 1.03 | S. cerevisiae deletion strains, locus YKL068W, stronger effect = lower value 1.01 | S. cerevisiae deletion strains, locus YKL085W, strain MDH1 (second series), stronger effect = lower value 1 | S. cerevisiae deletion strains, locus YKL085W, strain MDH1, stronger effect = lower value 1 | S. cerevisiae deletion strains, locus YKL160W, strain elf1, stronger effect = lower value 1.05 | S. cerevisiae deletion strains, locus YKL190W, strain CNB1, stronger effect = lower value 0.997 | S. cerevisiae deletion strains, locus YKR001C, strain vps1, stronger effect = lower value 1.02 | S. cerevisiae deletion strains, locus YKR026C, strain gcn3, stronger effect = lower value 0.986 | S. cerevisiae deletion strains, locus YKR091W, strain srl3, stronger effect = lower value 0.998 | S. cerevisiae deletion strains, locus YLL001W, strain dnm1, stronger effect = lower value 1.05 | S. cerevisiae deletion strains, locus YLL026W, stronger effect = lower value 0.984 | S. cerevisiae deletion strains, locus YLL041C, strain sdh2, stronger effect = lower value 0.967 | S. cerevisiae deletion strains, locus YLR027C, strain aat2, stronger effect = lower value 0.985 | S. cerevisiae deletion strains, locus YLR039C, strain RIC1, stronger effect = lower value 1.01 | S. cerevisiae deletion strains, locus YLR058C, strain SHM2, stronger effect = lower value 1 | S. cerevisiae deletion strains, locus YLR102C, strain apc9, stronger effect = lower value 1.02 | S. cerevisiae deletion strains, locus YLR113W, strain HOG1, stronger effect = lower value 1.01 | S. cerevisiae deletion strains, locus YLR221C, strain rsa3, stronger effect = lower value 1.03 | S. cerevisiae deletion strains, locus YLR258W, strain gsy2, stronger effect = lower value 1 | S. cerevisiae deletion strains, locus YLR262C, strain YPT6 (second series), stronger effect = lower value 1 | S. cerevisiae deletion strains, locus YLR262C, strain YPT6, stronger effect = lower value 0.964 | S. cerevisiae deletion strains, locus YLR268W, strain sec22, stronger effect = lower value 1.02 | S. cerevisiae deletion strains, locus YLR320W, strain mms22, stronger effect = lower value 1.01 | S. cerevisiae deletion strains, locus YLR330W, strain CHS5, stronger effect = lower value 0.999 | S. cerevisiae deletion strains, locus YLR342W, strain FKS1 (second series), stronger effect = lower value 1.01 | S. cerevisiae deletion strains, locus YLR342W, strain FKS1, stronger effect = lower value 0.99 | S. cerevisiae deletion strains, locus YLR357W, strain rsc2, stronger effect = lower value 0.98 | S. cerevisiae deletion strains, locus YLR370C, strain arc18, stronger effect = lower value 0.986 | S. cerevisiae deletion strains, locus YLR371W, strain rom2, stronger effect = lower value 1.01 | S. cerevisiae deletion strains, locus YLR384C, strain iki3, stronger effect = lower value 0.97 | S. cerevisiae deletion strains, locus YLR418C, strain cdc73, stronger effect = lower value 1.02 | S. cerevisiae deletion strains, locus YML016C, strain PPZ1, stronger effect = lower value 1 | S. cerevisiae deletion strains, locus YML032C, strain rad52, stronger effect = lower value 0.917 | S. cerevisiae deletion strains, locus YML120C, strain ndi1, stronger effect = lower value 1.02 | S. cerevisiae deletion strains, locus YML124C, strain tub3, stronger effect = lower value 1.01 | S. cerevisiae deletion strains, locus YMR058W, strain fet3, stronger effect = lower value 0.993 | S. cerevisiae deletion strains, locus YMR078C, strain ctf18, stronger effect = lower value 1.01 | S. cerevisiae deletion strains, locus YMR125W, strain sto1, stronger effect = lower value 1.01 | S. cerevisiae deletion strains, locus YMR129W, stronger effect = lower value 0.983 | S. cerevisiae deletion strains, locus YMR205C, strain PFK2, stronger effect = lower value 1.02 | S. cerevisiae deletion strains, locus YMR223W, strain ubp8, stronger effect = lower value 1.02 | S. cerevisiae deletion strains, locus YMR231W, strain pep5, stronger effect = lower value 0.978 | S. cerevisiae deletion strains, locus YMR263W, strain SAP30, stronger effect = lower value 1 | S. cerevisiae deletion strains, locus YMR307W, strain GAS1, stronger effect = lower value 0.933 | S. cerevisiae deletion strains, locus YNL067W, strain RPL9B, stronger effect = lower value 0.998 | S. cerevisiae deletion strains, locus YNL071W, strain lat1, stronger effect = lower value 0.976 | S. cerevisiae deletion strains, locus YNL128W, strain TEP1, stronger effect = lower value 1.02 | S. cerevisiae deletion strains, locus YNL183C, strain NPR1, stronger effect = lower value 0.987 | S. cerevisiae deletion strains, locus YNL209W, strain ssb2, stronger effect = lower value 0.985 | S. cerevisiae deletion strains, locus YNL233W, strain BNI4, stronger effect = lower value 1 | S. cerevisiae deletion strains, locus YNL248C, strain rpa49, stronger effect = lower value 0.999 | S. cerevisiae deletion strains, locus YNL250W, strain rad50, stronger effect = lower value 0.977 | S. cerevisiae deletion strains, locus YNL271C, strain bni1, stronger effect = lower value 1.02 | S. cerevisiae deletion strains, locus YNL298W, strain CLA4, stronger effect = lower value 1.04 | S. cerevisiae deletion strains, locus YNL307C, strain MCK1, stronger effect = lower value 1.03 | S. cerevisiae deletion strains, locus YNL322C, strain KRE1 (second series), stronger effect = lower value 0.994 | S. cerevisiae deletion strains, locus YNR049C, strain mso1, stronger effect = lower value 0.978 | S. cerevisiae deletion strains, locus YNR052C, strain pop2, stronger effect = lower value 1.03 | S. cerevisiae deletion strains, locus YOL006C, strain TOP1, stronger effect = lower value 0.89 | S. cerevisiae deletion strains, locus YOL012C, strain htz1 0.835 | S. cerevisiae deletion strains, locus YOL147C, strain pex11, stronger effect = lower value 1.01 | S. cerevisiae deletion strains, locus YOR001W, strain rrp6, stronger effect = lower value 0.933 | S. cerevisiae deletion strains, locus YOR061W, strain CKA2, stronger effect = lower value 1 | S. cerevisiae deletion strains, locus YOR069W, strain VPS5, stronger effect = lower value 1 | S. cerevisiae deletion strains, locus YOR070C, strain gyp1, stronger effect = lower value 0.991 | S. cerevisiae deletion strains, locus YOR080W, strain dia2, stronger effect = lower value 0.971 | S. cerevisiae deletion strains, locus YOR083W, strain WHI5, stronger effect = lower value 1.05 | S. cerevisiae deletion strains, locus YOR106W, strain vam3, stronger effect = lower value 1.02 | S. cerevisiae deletion strains, locus YOR136W, strain idh2, stronger effect = lower value 1.02 | S. cerevisiae deletion strains, locus YOR144C, strain elg1, stronger effect = lower value 1.01 | S. cerevisiae deletion strains, locus YOR184W, strain ser1, stronger effect = lower value 1.01 | S. cerevisiae deletion strains, locus YOR231W, strain MKK1, stronger effect = lower value 1 | S. cerevisiae deletion strains, locus YOR265W, strain rbl2, stronger effect = lower value 0.985 | S. cerevisiae deletion strains, locus YOR270C, strain vph1, stronger effect = lower value 0.891 | S. cerevisiae deletion strains, locus YOR290C, strain snf2, stronger effect = lower value 0.982 | S. cerevisiae deletion strains, locus YOR316C, strain cot1, stronger effect = lower value 1.03 | S. cerevisiae deletion strains, locus YPL051W, strain arl3, stronger effect = lower value 1.03 | S. cerevisiae deletion strains, locus YPL055C, strain LGE1, stronger effect = lower value 0.996 | S. cerevisiae deletion strains, locus YPL078C, strain atp4, stronger effect = lower value 1.03 | S. cerevisiae deletion strains, locus YPL106C, strain sse1, stronger effect = lower value 1.01 | S. cerevisiae deletion strains, locus YPL240C, strain hsp82, stronger effect = lower value 0.99 | S. cerevisiae deletion strains, locus YPL241C, strain CIN2, stronger effect = lower value 1 | S. cerevisiae deletion strains, locus YPL256C, strain CLN2, stronger effect = lower value 1.03 | S. cerevisiae deletion strains, locus YPR119W, strain clb2, stronger effect = lower value 1.01 | S. cerevisiae deletion strains, locus YPR141C, strain kar3, stronger effect = lower value 1.01 | S. cerevisiae deletion strains, locus YPR163C, strain tif3, stronger effect = lower value 1.03 | S. cerevisiae deletion strains, locus YPR167C, strain met16, stronger effect = lower value 1.02 | S. cerevisiae deletion strains, strain wtn01, stronger effect = lower value 1.03 | S. cerevisiae strains, strain wild type, stronger effect = lower value 1.01
